Positions count from the first letter of the chain named. Over roughly 24,000 sequences, “enrichment r” has its median near 0.99; the highest 2% begin near 3.7. The sample as a whole holds a higher share of the highest values than the screen did.
T1: UNK ZnF1-3 (human, UniProt Q9C0B0 31-174)
T1 sequence: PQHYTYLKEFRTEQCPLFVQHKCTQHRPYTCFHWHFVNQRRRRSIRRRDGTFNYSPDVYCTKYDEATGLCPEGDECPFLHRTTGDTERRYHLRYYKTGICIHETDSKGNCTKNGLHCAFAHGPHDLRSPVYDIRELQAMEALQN

B1: chr8:29927545:29927546:-_ENSG00000133872_ENST00000521265|hu_mus|FALSE|FALSE (ssRNA)
RNA: GGGAGUUCUACAGUCCGACGAUCAGAGGACUCGUAGCCUUCACAGCUCACCACAGUUUUGCCAAAUUUGUAUGCAAUAUCCAAGUCGGUCUUACAUUCCCACUGUACAUCGUAGCCAUCCCAGCCUUUGUUCUGGCACUGUAUCAACAGAGGAUUGAGCAUCA
B2: chr15:98568902:98568903:-_ENSMUSG00000051853_ENSMUST00000053183|mus_hu|FALSE|FALSE (ssRNA)
RNA: GGGAGUUCUACAGUCCGACGAUCGGCCAGGGAAAUGAAUACAUUUUUAAAUGAAAUAGAACCUCCAACACCCCCCCCACAACCACCACACACAAACACACCCACACCCAUAUACACACACACUCACACACACACACAGGCCUACAACAGAGGAUUGAGCAUCA
B3: chr7:135832672:135832673:+_ENSMUSG00000042105_ENSMUST00000118605|mus_mus|FALSE|FALSE (ssRNA)
RNA: GGGAGUUCUACAGUCCGACGAUCCACGCCAAAAAUUCCAUCACGACACAAUUUUUACACACACACCAAAAAACAAAAAAAACAAAAAAAAAAAAAAAAAACCCAAAAAACAAAAAACCCUACAGUGUCACUUCCAUCCUGCCUCAACAGAGGAUUGAGCAUCA
B4: chr14:63839279:63839280:-_ENSG00000154001_ENST00000337537|hu_hu|FALSE|FALSE (ssRNA)
RNA: GGGAGUUCUACAGUCCGACGAUCUUAAAAGGAAAAAAGGAAAACAAGGAAAAAAAACCACCCCAAACCCCAAAAAACUCUAAACACUUAAAAAUGCCAAUAACAUCCAUACAUCCCUUUCCCAUCCCACCCUCAUCCCCACAACAACAGAGGAUUGAGCAUCA
B5: chr3:151883435:151883436:+_ENSMUSG00000028034_ENSMUST00000166984|mus_mus|motif|central (ssRNA)
RNA: GGGAGUUCUACAGUCCGACGAUCCAUUUCUCCAUUUCUUCCUAUUACAAUGCCAACAGCAAAUCUUGGAAUUGGGACAUCGGUCCCUUCAUUGCCUCCUAUUCUUGAGCCAUACUCAUUCCGCACUUCUCUGAAACCACCUUGCAACAGAGGAUUGAGCAUCA
B6: chr1:225611761:225611762:-_ENSG00000143815_ENST00000272163|hu_mus|hu_hu_hu_mus_True|38_48 (ssRNA)
RNA: GGGAGUUCUACAGUCCGACGAUCCCAGGCCAUCGGCCUCUGACCACUUCACCCUCAACAAACUUCCUACUUGGCAUUUUCUAAAAUUAACCUGCGCCAGGUUCCGGGGGAACUCCAGCCACUCCAGGACAGUCACCAGCAGCCCAACAGAGGAUUGAGCAUCA
B7: chr1:225611761:225611762:-_ENSG00000143815_ENST00000272163|hu_mus|hu_hu_hu_mus_True|38_98 (ssRNA)
RNA: B6 RNA with G41U, A89G, C90U, C94G, G95C
B8: chr7:26237324:26237325:-_ENSG00000122566_ENST00000356674|hu_mus|FALSE|FALSE (ssRNA)
RNA: GGGAGUUCUACAGUCCGACGAUCCUCAUAGUAGUUUCUCAAACUUUCUUCUGUGGUUUCAAAGCUUAAGCCACCAAUAAAGAGCUUUCGGAACUGUUCCUUUUCUCUCUUUUUCCUCUCCAAAGGAACAGUUUCUAAAGUUUUCAACAGAGGAUUGAGCAUCA
B9: chr14:63839279:63839280:-_ENSG00000154001_ENST00000337537|hu_hu|motif|central (ssRNA)
RNA: B4 RNA with U80G, A81G
B10: chr1:66486067:66486068:+_ENSMUSG00000015222_ENSMUST00000077355|mus_hu|FALSE|FALSE (ssRNA)
RNA: GGGAGUUCUACAGUCCGACGAUCUUAUCCAGGUCCCAAAUGUUAAUAACUUAAUUGAAUCUUUCUUCCCAUUUAUACAAAAUAACACUUUAAAAAAACUUAUUUCUUACAUGCUCUUCCCUUCCUGCAAUCAGACUCCUUGGUCAACAGAGGAUUGAGCAUCA
B11: chr5:131913501:131913502:-_ENSMUSG00000029673_ENSMUST00000160071|mus_mus|FALSE|FALSE (ssRNA)
RNA: GGGAGUUCUACAGUCCGACGAUCGUUCCAGUGCACAGAAUCCUUGGGAUUUUUUUUUUCUUUUUAGUUGUUGUCUUAAAAAAAAAAAAAUUAAAACGAAAGAAAGAAAACAAAACACCGCACACAUCUGGUGUCCACAAAAUCCAACAGAGGAUUGAGCAUCA
B12: 141912308_141912428_1497_3pUTR_ENSMUSG00000028273_ENSMUST00000029941|mouse|control|control (ssRNA)
RNA: GGGAGUUCUACAGUCCGACGAUCUUGGCACCGGCCACAUUCAGGAGCAAAGAACUUCUCAUAGCAUAGCUCACAGUACAGUGCUCCCUUCUCCUCUACAAAGCCUAUGUAGGCCAUUGUGUUUUUGCAAUGAGCACAGUUAAACAACAGAGGAUUGAGCAUCA
B13: chr11:51934471:51934472:+_ENSMUSG00000020349_ENSMUST00000020608|perfect_dup|motif|central (ssRNA)
RNA: GGGAGUUCUACAGUCCGACGAUCGAUUGCAGCUUGGUUACCACAACGAUAACAAUAGUUUGGAGCACUGAAAAUCGUUACGGCAUUCCGGUCAUGGCACCAGUUAUAUCCCUCCAUCACUAGCUGGUGAGCUCUAGACACCAACAACAGAGGAUUGAGCAUCA
B14: chr12:16048344:16048345:+_ENSG00000023734_ENST00000419869|hu_hu|hu_hu_hu_mus_True|38_68 (ssRNA)
RNA: GGGAGUUCUACAGUCCGACGAUCAGAUCGUCCAUAAGUAAUAACCAAAAUCUCUCCUUCAGGAAUAUAUUCCAUACUGCUAACAGACAUAUUAAAAUUUAGAGAUUUCACUUCUGUCAUUGUGGCAUGAUCCCAGAGCCGAACCAACAGAGGAUUGAGCAUCA

target: T1, UNK ZnF1-3; assay: nsRBNS (natural sequence RNA bind-n-seq); RBNS binding buffer (assumed for nsRBNS): 25 mM Tris pH 7.5, 150 mM KCl, 3 mM MgCl2, 0.01% Triton X-100, 500 ug/ml BSA, 20 U/ml SUPERase-In, 4 C; UNK is unkempt and MSI1 is Musashi-1; names of the RNAs are library labels; protein concentration not given here; high values mean tight binding

Binder	binding signal [enrichment R]
B1	0.8
B2	3.59
B3	11.5
B4	4.18
B5	0.909
B6	1.33
B7	1.5
B8	0.272
B9	3.96
B10	1.42
B11	1.15
B12	0.923
B13	1.16
B14	1.04

— PMC12136788
